# Laboratory results reported in the supplement of paper PMC11732987, “Enantioselective OTUD7B fragment discovery through chemoproteomics screening and high-throughput optimisation” (Communications Chemistry, 2025).
# Unmarked numbers belong to inactive results.
# How the values were obtained:
# Test in all cases: log2 ratio of Biotin-Ahx-Ub-VS probe labelling (fragment/DMSO); higher = less target engagement (more negative = stronger competition), active = hit call of the paper (q ≤ 0.05, log2 ratio ≤ -1)
# Settings in all cases: compound concentration: 200 uM; treatment time: 3 h
# USP19 = target: T1, USP19 (UniProt O94966)
# T1 sequence (whole entry): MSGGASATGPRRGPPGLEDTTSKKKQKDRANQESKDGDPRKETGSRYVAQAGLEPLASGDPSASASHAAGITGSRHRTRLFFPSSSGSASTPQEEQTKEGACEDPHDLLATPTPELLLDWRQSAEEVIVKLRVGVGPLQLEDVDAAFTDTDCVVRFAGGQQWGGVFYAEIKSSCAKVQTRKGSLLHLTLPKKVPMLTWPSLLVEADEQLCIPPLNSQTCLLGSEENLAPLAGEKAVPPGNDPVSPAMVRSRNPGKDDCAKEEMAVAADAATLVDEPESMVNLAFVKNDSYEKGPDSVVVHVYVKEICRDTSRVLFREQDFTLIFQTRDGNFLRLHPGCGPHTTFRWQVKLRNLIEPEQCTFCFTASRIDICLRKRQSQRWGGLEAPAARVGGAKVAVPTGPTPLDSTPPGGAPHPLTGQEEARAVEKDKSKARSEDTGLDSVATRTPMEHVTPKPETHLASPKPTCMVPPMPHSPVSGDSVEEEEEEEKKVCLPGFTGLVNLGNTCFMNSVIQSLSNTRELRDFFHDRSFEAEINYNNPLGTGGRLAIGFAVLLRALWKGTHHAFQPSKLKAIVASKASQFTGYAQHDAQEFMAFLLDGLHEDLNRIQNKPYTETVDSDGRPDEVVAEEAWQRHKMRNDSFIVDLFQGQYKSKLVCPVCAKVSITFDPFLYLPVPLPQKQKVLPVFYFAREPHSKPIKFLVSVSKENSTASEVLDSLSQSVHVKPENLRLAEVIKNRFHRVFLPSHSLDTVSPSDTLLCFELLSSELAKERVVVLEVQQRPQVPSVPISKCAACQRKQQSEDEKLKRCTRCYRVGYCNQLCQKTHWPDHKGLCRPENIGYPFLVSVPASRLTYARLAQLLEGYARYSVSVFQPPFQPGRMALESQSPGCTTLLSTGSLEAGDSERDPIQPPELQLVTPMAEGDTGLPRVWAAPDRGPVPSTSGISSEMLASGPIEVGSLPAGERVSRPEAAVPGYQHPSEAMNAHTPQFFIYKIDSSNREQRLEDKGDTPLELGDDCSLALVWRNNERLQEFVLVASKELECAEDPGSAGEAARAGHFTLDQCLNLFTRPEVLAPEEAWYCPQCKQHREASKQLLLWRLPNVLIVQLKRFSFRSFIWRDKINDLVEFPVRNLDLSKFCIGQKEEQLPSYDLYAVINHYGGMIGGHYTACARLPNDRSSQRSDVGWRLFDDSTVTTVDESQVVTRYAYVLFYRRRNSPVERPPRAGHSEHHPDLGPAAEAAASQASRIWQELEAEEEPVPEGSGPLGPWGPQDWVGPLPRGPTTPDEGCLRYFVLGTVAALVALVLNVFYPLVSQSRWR
# Procedure, shortened: (§1)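 Average log2 ratios of fragment over vehicle were obtained by unpaired t-test from global-median-normalised Spectronaut label-free quantities. Proteins with ≥2 unique peptides were included. HEK293T lysate (495 µg per sample) was treated in triplicate with fragment at 200 µM or vehicle for 3 h, then with Biotin-Ahx-Ub-VS at 0.5 µM final for 1 h, and labelled DUBs were NeutrAvidin-enriched and run by diaPASEF LC-MS/MS.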
# USP24 = USP24 (UniProt Q9UPU5)
# Procedure, shortened: as §1
# USP25 = target: T2, USP25 (UniProt Q9UHP3)
# T2 sequence (whole entry): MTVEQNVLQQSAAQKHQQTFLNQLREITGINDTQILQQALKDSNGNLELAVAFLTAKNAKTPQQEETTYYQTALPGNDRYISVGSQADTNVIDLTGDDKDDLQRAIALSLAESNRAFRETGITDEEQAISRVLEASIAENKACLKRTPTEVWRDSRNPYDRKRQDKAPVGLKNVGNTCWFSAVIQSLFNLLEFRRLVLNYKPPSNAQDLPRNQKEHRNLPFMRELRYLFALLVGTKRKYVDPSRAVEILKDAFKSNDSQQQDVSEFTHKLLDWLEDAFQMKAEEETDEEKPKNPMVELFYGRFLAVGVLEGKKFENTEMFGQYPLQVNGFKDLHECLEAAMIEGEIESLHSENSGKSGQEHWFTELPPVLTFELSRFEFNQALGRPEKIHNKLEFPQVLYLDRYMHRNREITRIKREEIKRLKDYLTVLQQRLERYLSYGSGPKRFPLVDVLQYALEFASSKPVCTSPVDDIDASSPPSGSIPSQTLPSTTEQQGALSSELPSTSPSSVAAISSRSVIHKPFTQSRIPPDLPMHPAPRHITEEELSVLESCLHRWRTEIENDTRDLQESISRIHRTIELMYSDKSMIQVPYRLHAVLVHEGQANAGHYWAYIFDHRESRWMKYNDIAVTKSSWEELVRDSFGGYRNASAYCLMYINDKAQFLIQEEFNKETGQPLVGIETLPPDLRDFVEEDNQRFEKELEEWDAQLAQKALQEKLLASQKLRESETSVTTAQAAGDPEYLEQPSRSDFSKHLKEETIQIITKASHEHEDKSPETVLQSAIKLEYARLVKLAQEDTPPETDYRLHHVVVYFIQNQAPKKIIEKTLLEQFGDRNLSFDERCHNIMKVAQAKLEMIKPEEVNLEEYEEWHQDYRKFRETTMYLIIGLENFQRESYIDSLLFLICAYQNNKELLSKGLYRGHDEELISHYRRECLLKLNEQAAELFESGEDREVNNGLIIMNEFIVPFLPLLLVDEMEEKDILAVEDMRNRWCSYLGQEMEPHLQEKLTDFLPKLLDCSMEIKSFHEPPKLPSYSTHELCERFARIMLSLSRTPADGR
# Procedure, shortened: as §1
# USP28 = target: T3, USP28 (UniProt Q96RU2)
# T3 sequence (whole entry): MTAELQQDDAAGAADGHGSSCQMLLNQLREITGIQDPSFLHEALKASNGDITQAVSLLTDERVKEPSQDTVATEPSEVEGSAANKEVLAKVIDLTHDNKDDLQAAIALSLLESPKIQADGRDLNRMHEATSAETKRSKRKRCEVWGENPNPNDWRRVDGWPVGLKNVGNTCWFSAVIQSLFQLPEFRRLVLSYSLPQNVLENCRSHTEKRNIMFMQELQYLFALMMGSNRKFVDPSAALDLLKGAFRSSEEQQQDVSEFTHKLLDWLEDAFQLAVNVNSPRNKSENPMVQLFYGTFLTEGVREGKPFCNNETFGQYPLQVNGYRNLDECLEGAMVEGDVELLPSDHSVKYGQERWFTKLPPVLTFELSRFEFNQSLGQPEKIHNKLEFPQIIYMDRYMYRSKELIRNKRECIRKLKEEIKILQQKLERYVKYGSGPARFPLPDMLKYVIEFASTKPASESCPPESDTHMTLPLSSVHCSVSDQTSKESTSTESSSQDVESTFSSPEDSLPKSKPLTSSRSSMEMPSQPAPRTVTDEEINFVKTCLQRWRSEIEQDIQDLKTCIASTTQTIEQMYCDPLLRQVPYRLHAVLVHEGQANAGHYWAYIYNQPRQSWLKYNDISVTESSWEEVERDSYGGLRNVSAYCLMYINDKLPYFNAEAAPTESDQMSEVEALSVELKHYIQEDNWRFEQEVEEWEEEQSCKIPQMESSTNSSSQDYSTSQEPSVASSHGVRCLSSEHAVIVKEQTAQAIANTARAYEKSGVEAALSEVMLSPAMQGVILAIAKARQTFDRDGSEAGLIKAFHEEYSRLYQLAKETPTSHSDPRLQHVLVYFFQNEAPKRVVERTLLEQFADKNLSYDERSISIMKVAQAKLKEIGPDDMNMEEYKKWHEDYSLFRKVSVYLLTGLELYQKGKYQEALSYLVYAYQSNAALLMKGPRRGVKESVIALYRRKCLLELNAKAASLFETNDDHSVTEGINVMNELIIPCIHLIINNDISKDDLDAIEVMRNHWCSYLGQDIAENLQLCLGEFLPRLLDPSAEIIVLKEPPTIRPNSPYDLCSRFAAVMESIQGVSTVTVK
# Procedure, shortened: as §1
# USP24, sequence (Q9UPU5 whole entry): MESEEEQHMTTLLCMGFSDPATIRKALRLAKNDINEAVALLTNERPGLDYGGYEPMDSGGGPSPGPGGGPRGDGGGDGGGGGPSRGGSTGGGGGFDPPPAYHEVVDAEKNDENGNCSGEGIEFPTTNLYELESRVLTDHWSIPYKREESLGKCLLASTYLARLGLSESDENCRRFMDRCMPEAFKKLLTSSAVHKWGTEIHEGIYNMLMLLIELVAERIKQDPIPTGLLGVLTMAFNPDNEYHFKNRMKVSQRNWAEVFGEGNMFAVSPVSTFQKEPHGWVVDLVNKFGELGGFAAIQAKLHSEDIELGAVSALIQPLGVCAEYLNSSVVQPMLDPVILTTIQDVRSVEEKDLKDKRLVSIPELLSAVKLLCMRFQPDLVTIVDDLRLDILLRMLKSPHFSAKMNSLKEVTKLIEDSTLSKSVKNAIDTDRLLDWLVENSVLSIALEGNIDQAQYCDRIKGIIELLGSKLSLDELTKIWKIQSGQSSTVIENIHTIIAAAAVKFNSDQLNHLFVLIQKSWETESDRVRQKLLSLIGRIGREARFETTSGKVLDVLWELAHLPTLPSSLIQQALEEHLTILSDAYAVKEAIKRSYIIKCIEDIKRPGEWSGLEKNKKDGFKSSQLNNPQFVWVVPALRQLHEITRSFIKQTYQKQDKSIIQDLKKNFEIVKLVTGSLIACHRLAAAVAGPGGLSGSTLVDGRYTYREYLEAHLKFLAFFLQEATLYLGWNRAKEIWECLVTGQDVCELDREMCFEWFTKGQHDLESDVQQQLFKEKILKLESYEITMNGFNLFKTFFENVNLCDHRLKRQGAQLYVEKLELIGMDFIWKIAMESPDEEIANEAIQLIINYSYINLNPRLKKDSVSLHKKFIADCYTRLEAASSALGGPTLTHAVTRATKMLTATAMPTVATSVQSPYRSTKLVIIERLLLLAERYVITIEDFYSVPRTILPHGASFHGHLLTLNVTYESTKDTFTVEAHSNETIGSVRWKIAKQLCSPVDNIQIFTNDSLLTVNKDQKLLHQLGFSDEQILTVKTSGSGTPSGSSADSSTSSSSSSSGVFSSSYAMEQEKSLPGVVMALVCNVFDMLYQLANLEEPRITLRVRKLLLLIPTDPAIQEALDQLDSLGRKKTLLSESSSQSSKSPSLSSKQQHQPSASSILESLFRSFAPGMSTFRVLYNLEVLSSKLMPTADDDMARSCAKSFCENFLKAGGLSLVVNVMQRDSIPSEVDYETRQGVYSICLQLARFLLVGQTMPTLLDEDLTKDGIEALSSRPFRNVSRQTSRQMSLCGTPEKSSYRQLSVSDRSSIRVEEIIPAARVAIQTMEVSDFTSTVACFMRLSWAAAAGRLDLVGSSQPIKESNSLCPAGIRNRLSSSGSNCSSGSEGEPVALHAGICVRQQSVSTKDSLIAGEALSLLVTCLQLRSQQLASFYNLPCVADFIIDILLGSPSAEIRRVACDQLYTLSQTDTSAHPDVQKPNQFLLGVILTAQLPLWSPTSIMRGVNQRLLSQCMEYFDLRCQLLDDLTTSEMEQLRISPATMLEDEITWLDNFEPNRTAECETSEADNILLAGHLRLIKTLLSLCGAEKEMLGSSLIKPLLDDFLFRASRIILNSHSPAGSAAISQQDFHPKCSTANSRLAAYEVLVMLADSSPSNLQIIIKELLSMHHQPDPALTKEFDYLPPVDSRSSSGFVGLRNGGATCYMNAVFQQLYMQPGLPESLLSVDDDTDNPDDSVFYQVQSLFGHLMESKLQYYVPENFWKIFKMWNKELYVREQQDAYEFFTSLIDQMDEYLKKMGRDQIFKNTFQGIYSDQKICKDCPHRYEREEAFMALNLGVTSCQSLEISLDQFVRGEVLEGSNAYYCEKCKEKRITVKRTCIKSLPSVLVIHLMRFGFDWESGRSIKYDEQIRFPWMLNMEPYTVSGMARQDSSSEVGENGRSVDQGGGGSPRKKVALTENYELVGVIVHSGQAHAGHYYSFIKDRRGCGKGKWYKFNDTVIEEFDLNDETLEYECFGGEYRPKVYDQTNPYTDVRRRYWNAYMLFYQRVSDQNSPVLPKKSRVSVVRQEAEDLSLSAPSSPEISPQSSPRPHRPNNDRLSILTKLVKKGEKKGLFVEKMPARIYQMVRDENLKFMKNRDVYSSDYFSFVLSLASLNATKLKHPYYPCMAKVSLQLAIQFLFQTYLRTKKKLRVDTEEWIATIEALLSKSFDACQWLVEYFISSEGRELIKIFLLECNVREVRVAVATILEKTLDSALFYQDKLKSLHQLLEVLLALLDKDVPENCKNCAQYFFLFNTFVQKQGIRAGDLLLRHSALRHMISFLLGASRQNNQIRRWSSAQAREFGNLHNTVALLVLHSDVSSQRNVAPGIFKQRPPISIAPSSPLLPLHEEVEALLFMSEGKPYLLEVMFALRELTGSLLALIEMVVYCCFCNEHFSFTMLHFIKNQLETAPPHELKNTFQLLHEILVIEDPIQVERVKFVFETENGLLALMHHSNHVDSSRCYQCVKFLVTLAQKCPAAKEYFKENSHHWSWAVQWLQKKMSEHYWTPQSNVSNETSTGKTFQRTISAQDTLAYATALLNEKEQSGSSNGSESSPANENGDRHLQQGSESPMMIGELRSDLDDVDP
smiles,measurement,setting,value
Cl.O=C(CCl)N1CCn2ncc(O)c2C1,log2 ratio of Biotin-Ahx-Ub-VS probe labelling,USP19,-0.754
same,log2 ratio of Biotin-Ahx-Ub-VS probe labelling,USP24,-1.05 (active)
same,log2 ratio of Biotin-Ahx-Ub-VS probe labelling,USP25,-0.877
same,log2 ratio of Biotin-Ahx-Ub-VS probe labelling,USP28,-1.17 (active)
